Screening data: PubChem, several laboratories
Hits are enriched below; roughly 5.7% of the tested compounds scored in any of these assays.
NR3A LBD binder – modulates the human NR3A ligand-binding domain; AID 1259313; NR3A LBD differential scanning fluorimetry, Tm shift; 0% = protein alone, 100% = glycine-bound protein; Tm shift relative to glycine control, % at 25 µM; 2.5% of 340,000 active;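 active = melting temperature shift of at least 10% of the positive control shift, at one fixed dose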
MPTP block – inhibitors of mitochondrial permeability transition pore; isolated mouse mitochondria, Ca2+ swelling absorbance, 30 min; AID 602449; inhibition, % at 10 µM; 1.4% of 360,000 active;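 active = inhibition of 50% or more, scaled per plate between neutral and stimulator controls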
rCAG binder – binds r(CAG) RNA repeats | r(CAG) RNA repeat, TO-PRO-1 dye displacement fluorescence | AID 651821 | 1.3% of 370,000 active | inhibition, % at 3 µM;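 active = inhibition above the plate cutoff, the mean of all test compounds on that plate plus 3 SD, cut at about 35% in these data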;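 note: higher means more dye released from RNA so lower well fluorescence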
FAS TE block – FAS thioesterase (human) inhibition. P49327. recombinant FAS-TE, OMFH fluorogenic substrate, fluorescence endpoint. inhibition, % at 15 µM. 0.67% of 360,000 active;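 active = compounds whose normalised, plate-corrected inhibition of enzyme fluorescence in the single-dose primary screen is 50% or more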
Target sequence (P49327 whole entry, looked up): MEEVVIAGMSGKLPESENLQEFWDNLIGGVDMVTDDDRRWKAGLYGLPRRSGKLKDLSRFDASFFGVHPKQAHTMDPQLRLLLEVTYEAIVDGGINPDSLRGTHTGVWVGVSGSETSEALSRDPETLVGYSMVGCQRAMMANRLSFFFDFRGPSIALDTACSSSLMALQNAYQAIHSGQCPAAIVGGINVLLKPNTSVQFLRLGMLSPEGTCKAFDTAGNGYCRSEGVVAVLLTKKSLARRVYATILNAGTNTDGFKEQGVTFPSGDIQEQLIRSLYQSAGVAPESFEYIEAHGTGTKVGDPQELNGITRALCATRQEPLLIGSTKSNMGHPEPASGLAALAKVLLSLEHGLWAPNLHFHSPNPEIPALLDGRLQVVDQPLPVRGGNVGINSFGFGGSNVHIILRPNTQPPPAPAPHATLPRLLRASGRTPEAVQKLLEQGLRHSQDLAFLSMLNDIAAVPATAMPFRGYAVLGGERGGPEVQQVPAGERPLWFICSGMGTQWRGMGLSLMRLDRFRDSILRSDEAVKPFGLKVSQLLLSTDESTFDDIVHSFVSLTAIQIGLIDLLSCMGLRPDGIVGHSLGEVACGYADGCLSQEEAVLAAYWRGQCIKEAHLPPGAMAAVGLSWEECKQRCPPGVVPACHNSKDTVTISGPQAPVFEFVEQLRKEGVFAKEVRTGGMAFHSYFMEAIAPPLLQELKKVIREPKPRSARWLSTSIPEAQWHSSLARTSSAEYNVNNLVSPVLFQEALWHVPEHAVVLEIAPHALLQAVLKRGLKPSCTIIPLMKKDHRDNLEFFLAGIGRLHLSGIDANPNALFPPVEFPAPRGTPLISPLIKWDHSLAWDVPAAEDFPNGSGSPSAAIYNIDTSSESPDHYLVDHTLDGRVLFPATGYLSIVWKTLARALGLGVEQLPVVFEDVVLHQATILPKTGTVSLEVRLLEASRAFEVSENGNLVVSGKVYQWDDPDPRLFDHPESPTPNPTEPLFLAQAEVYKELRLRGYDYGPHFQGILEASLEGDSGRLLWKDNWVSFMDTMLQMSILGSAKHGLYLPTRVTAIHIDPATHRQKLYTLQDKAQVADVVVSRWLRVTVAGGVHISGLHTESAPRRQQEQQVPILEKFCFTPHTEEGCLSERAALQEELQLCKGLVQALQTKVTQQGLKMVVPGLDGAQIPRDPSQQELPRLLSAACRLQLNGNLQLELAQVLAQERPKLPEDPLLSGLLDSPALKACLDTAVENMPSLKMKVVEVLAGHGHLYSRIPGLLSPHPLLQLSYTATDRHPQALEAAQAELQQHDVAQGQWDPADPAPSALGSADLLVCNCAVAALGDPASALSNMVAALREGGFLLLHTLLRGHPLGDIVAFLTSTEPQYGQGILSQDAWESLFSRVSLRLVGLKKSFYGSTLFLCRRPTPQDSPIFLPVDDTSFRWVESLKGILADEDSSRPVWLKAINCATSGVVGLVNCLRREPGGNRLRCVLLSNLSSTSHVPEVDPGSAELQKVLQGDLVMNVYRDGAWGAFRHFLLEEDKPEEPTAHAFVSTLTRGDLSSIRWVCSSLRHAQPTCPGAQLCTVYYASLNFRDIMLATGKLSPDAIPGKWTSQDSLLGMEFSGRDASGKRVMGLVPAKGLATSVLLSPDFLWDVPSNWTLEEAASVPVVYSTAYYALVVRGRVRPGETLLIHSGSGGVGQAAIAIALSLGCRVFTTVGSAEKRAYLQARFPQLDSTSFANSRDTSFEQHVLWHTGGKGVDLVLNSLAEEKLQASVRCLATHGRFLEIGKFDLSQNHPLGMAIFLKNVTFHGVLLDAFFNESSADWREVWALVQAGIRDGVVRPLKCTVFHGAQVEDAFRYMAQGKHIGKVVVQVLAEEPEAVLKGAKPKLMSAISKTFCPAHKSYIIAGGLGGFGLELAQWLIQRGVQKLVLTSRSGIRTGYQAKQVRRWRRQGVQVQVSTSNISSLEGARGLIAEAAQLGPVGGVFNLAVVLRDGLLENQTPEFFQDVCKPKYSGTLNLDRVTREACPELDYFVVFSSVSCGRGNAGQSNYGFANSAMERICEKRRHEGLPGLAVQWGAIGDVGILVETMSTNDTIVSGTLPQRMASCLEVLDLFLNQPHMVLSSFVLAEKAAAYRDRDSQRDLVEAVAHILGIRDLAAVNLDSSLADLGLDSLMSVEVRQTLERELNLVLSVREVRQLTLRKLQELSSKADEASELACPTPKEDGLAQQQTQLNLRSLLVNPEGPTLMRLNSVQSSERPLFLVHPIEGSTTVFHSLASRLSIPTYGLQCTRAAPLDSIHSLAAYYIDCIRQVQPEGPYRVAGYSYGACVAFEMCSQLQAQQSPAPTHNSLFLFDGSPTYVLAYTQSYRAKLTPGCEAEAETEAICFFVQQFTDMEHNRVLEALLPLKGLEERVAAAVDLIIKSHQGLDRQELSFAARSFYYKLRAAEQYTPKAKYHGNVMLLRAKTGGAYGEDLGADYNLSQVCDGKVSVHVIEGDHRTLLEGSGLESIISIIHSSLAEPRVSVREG
Myeloid diff MLP – myeloid differentiation induction | 1% of 360,000 active | calls only at 10 µM | ER-HoxA9 myeloid progenitors, lysozyme-GFP differentiation, flow cytometry;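 active = normalized GFP-positive differentiation at or above the plate's own cutoff, the solvent-only control mean plus 3 SD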;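 note: cells exposed to compound for four days before flow analysis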
Each line names hits and unclear results; the compound was inactive in the other large screens.

COc1cc(OC)cc(C(=O)Nc2ccc(C(=O)Nc3ccccc3OC)cc2)c1	NR3A LBD binder 35
O=C(Nc1ccc2ccccc2c1)c1cccc2ccccc12	none
O=C(Nc1nc2ccccc2s1)C1c2ccccc2Oc2ccccc21	NR3A LBD binder 11, Myeloid diff MLP active
COc1ccccc1OCC(O)COC(N)=O (stereo not given)	NR3A LBD binder 13
C=CCN(CC=C)CCOc1cccc2ccccc12	NR3A LBD binder 12.2
COC(=O)C1=C(C)N(Cc2ccccc2C(F)(F)F)C(=NCc2ccc(OC)cc2)NC1c1ccc(F)cc1 (stereo not given)	none (no result: NR3A LBD binder, MPTP block, FAS TE block, Myeloid diff MLP)
O=C(Nc1nc2ccccc2s1)c1cc(-c2ccco2)nc2ccccc12	none
COc1cc(OC)cc(C(=O)NC(C(=O)O)C23CC4CC(CC(C4)C2)C3)c1 (stereo not given)	none
O=S1(=O)c2c(cccc2N2CC[C@H](O)C2)O[C@H]2CCN1C2	none (no result: NR3A LBD binder, MPTP block, FAS TE block, Myeloid diff MLP)
COc1ccc(C(=O)NC2CC2)cc1OC1CCN(Cc2cc(C)c(C)cc2C)CC1	NR3A LBD binder 103
Cc1ccc(N2CC(C(=O)OCC(=O)Nc3cc(C)on3)CC2=O)c(C)c1 (stereo not given)	Myeloid diff MLP active
CCOc1ccccc1N(C(=O)CNC(=O)c1ccco1)C(C(=O)NC(C)(C)C)c1ccncc1 (stereo not given)	NR3A LBD binder 395.4
Cc1ccc(NC(=O)c2cc(-c3cc(Cl)ccc3C)n[nH]2)cc1NS(C)(=O)=O	none (no result: NR3A LBD binder)
Cc1ccsc1/C=N/Nc1cccc(C(=O)O)c1	NR3A LBD binder 20.5
c1cc2c3c(cccc3c1)NC1(CCCCCC1)N2	none
COc1cc(NC(=O)[C@@H](NC(=O)N2CCn3c2nc2ccccc23)C(C)C)cc(OC)c1	Myeloid diff MLP active
Cc1ccccc1OCC(=O)Nc1ccncc1	none
COc1ccc([N+](=O)[O-])cc1NC1C2CC3CC(C2)CC1C3 (stereo not given)	none
Cc1ccc(C(=O)c2cc([N+](=O)[O-])ccc2N2CCOCC2)cc1	Myeloid diff MLP inconclusive
NNc1ncnc2scc(-c3ccc(Cl)cc3)c12	Myeloid diff MLP active
C=CCSc1nc(N)c(C#N)c(-c2ccc(C)cc2)c1C#N	Myeloid diff MLP active
COc1ccc(C(=O)N2CCN(Cc3cn[nH]c3-c3ccc(OC)cc3F)CC2)cc1	NR3A LBD binder 47.5
Cc1ccc(NC(=O)Nc2ccc3c(c2)C(=O)OC3)cc1Cl	NR3A LBD binder 24
CCc1ccccc1NC(=O)CNC(=O)CCc1nc2sc3c(c2c(=O)[nH]1)CCCC3	none
CCC(C)/C(C)=N/NC(=O)c1ccc(COc2ccc(Cl)c(C)c2)cc1 (stereo not given)	Myeloid diff MLP active
Cn1c(SCC(=O)Nc2ccc(F)cc2)nc2c([nH]c3ccccc32)c1=O	none
CCN(C(=O)COC(=O)c1c2c(nc3ccccc13)/C(=C/c1ccccc1)CC(C)C2)C1CCS(=O)(=O)C1 (stereo not given)	Myeloid diff MLP active
Cc1cnc(C(=O)OCC(=O)Nc2ccc(Br)c(C)c2)cn1	NR3A LBD binder 12
CN(CCOC(=O)c1cc2ccccc2o1)C1CN(Cc2cn(Cc3ccc([N+](=O)[O-])cc3)nn2)S(=O)(=O)C1 (stereo not given)	none (no result: NR3A LBD binder, MPTP block, FAS TE block, Myeloid diff MLP)
O=C(COc1ccc(Br)cc1)NCCO	none
S=C(NCCc1ccncc1)Nc1ccccc1	none
COc1ccc(C(=O)NC2CCCCC2)cc1OC1CCN(C(C)C)CC1	NR3A LBD binder 13
O=C1[C@H](Cc2ccccc2)NCCCC[C@H](c2ccc(Cl)cc2)N1Cc1ccccc1	NR3A LBD binder 10.1
COc1ccccc1C(=O)Nc1ccc(C(=O)/C=C/c2cccs2)cc1	NR3A LBD binder 11
CCOc1ccccc1C1NC(=O)CCC1[N+](=O)[O-] (stereo not given)	none
O=C(Nc1ccc(Nc2ccccc2)cc1)c1ccc(Cl)cc1[N+](=O)[O-]	NR3A LBD binder 12
O=C(NCc1ccccc1)N1CCN(Cc2nc3ccccc3c(=O)[nH]2)CC1	none (no result: NR3A LBD binder, MPTP block, FAS TE block, Myeloid diff MLP)
COc1ccc(C2NC(=S)N(Cc3ccc(Cl)cc3)C(C)=C2C(C)=O)cc1 (stereo not given)	none (no result: NR3A LBD binder, MPTP block, FAS TE block, Myeloid diff MLP)
Cc1ccccc1NCCC(=O)Nc1ccc(F)cc1	none
Cc1c(C(=O)NN2CCCCC2)nn(-c2ccc(Cl)cc2Cl)c1-c1ccc(Cl)cc1	none (no result: NR3A LBD binder, MPTP block, FAS TE block, Myeloid diff MLP)
O=C(CSc1nc2ccccc2o1)Nc1nc2ccccc2s1	none
Cc1ccc(-n2c(SCC(=O)O)nc3sc4c(c3c2=O)CCCC4)cc1	none
O=C(N1CCN(c2ccccc2)CC1)C1(S(=O)(=O)c2ccc(Cl)cc2)CC1	Myeloid diff MLP active
Cc1ccc(C(=O)c2nocc2C(=O)c2cccs2)cc1	NR3A LBD binder 16
O=C(/C=C(\Nc1ccc(Cl)c(Cl)c1)c1ccccc1)c1ccccc1	none (no result: NR3A LBD binder, MPTP block, FAS TE block, Myeloid diff MLP)
CCOc1ccc(NC(=S)Nc2ccc(OC)cc2)cc1	none
CCCCCCSc1ccc(-c2nc3cnccn3c2NCCCC)cc1	Myeloid diff MLP active
COc1ccc(N2CCN(C3CCCN(Cc4ccc(F)cc4Cl)C3)CC2)cc1 (stereo not given)	Myeloid diff MLP active
CN(CC(=O)Nc1c(Cl)cccc1Cl)C(=O)CNC(=O)c1sc2ccccc2c1Cl	NR3A LBD binder 19
CC(Sc1nnc(NCc2ccccc2)s1)C(=O)Nc1ccc2c(c1)C(=O)c1ccccc1C2=O (stereo not given)	none
Cc1ccnc(NS(=O)(=O)c2ccc(N3C(=O)c4ccccc4C3=O)cc2)n1	none
CC(=O)Nc1ccc(CCNC(=O)c2ccc3ccccc3c2O)cc1	NR3A LBD binder 24
CC1CCc2nc(N)c(C#N)c(-c3ccncc3)c2C1 (stereo not given)	Myeloid diff MLP active
O=C(c1ccccc1OCc1ccccc1)N(Cc1ccccn1)CC1CCCO1 (stereo not given)	none (no result: NR3A LBD binder, MPTP block, FAS TE block, Myeloid diff MLP)
NS(=O)(=O)c1ccc(NC(=O)CSc2nnc(-c3ccc(O)cc3)o2)cc1	NR3A LBD binder 26
CCCNC(=O)N1CC[C@H]2[C@@H]1c1cc(-c3ccc(F)cc3)ccc1N(C)[C@H]2CO	none (no result: NR3A LBD binder, MPTP block, FAS TE block, Myeloid diff MLP)
Cc1ccc(-c2cc(C#N)c3n(c2=O)CCC3)cc1	none (no result: NR3A LBD binder, MPTP block, FAS TE block, Myeloid diff MLP)
C[C@H](NC(=O)C1CCN(C(=O)[C@@H]2CCCN2C(=O)OC(C)(C)C)CC1)C(=O)NCc1ccc(F)cc1	none (no result: NR3A LBD binder)
CC1CCCN(c2sc(S(C)(=O)=O)nc2S(=O)(=O)c2ccc(Cl)cc2)C1 (stereo not given)	none
CC(C)CC(NC(=O)OCc1ccccc1)C(=O)NCC(=O)NCC(=O)OCc1ccccc1 (stereo not given)	none (no result: NR3A LBD binder, MPTP block, FAS TE block, Myeloid diff MLP)
C[C@H](CO)N1C[C@H](C)[C@@H](CN(C)S(=O)(=O)c2ccc(F)cc2)Oc2ccc(NC(=O)Nc3ccccc3)cc2C1=O	none
Cc1ccc(C)c(N2CCN(CCCNC(=O)CCC(=O)N3CCOc4ccc(Cl)cc43)CC2)c1	none (no result: NR3A LBD binder, MPTP block, FAS TE block, Myeloid diff MLP)
CN1Cc2nnn(CC3CCCCC3)c2-c2ccccc2S1(=O)=O	none (no result: NR3A LBD binder, MPTP block, FAS TE block, Myeloid diff MLP)
COc1ccc(C2CC(=O)C(c3ccccc3OC)=CN2Cc2ccccc2)cc1 (stereo not given)	none (no result: NR3A LBD binder, MPTP block, FAS TE block, Myeloid diff MLP)
CCOC(=O)c1c(-c2ccc(C)o2)csc1NC(=S)NC(=O)c1cccs1	NR3A LBD binder 18
O=C(COc1ccc(/C=N/NC(=O)c2ccccc2O)cc1)Nc1ccccc1	NR3A LBD binder 16
COc1ccc(C2CC(c3ccc4ccccc4c3)=NN2C(=O)CSc2ncccn2)cc1 (stereo not given)	NR3A LBD binder 19
Cc1cccc(N(C(=O)Nc2ccc(Cl)cc2)C2=NCC(C)S2)n1 (stereo not given)	none
CSc1cccc(NC(=O)c2ccc(NC3=NC4CS(=O)(=O)CC4S3)cc2)c1 (stereo not given)	NR3A LBD binder 27.9
COC(=O)[C@@]12C[C@@H](CC(=O)NCc3ccccc3)C(=O)N(Cc3ccccc3)C1=CCC(C)(C)C2	none (no result: NR3A LBD binder, FAS TE block)
O=C(/C=C/c1ccccc1)Nc1cccc(C(=O)O)c1	none
